# Data reported in PubChem BioAssay.
# Calls of active or inactive are those of the source.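 Rule for the calls: active = normalized viability below 100% at a tested concentration; inactive = the rest.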
# Experiment: drug combination growth inhibition, ovarian cancer – cell-based, oncology-focused library, rucaparib conditional, profiling panel (AID 1508598)
# Conditions: patient-derived ovarian cancer cells, CellTiter-Glo viability, 144 h; at 0.0195 µM; OCI-P5x cells; with rucaparib 20 µM; stronger effect = lower value; 100% = cells with rucaparib alone
row,SMILES,viability
1,N#CCNC(=O)c1ccc(-c2ccnc(Nc3ccc(N4CCOCC4)cc3)n2)cc1,103% (inactive)
2,Nc1nc(Nc2ccc(S(N)(=O)=O)cc2)nn1C(=O)c1c(F)cccc1F,92.3% (active)
3,O=C(Nc1ccccc1-c1cn2c(CN3CCNCC3)csc2n1)c1cnc2ccccc2n1,111% (inactive)
4,COc1ccc(-c2ccc3c(N4CCOCC4)nc(N4C[C@@H](C)O[C@@H](C)C4)nc3n2)cc1CO,103% (inactive)
5,CC1(C)CNc2cc(NC(=O)c3cccnc3NCc3ccncc3)ccc21,140% (inactive)
6,COc1cc2nccc(Oc3ccc(NC(=O)Nc4cc(C)on4)c(Cl)c3)c2cc1OC,98.1% (active)
7,N#Cc1c(NC(=O)c2cccc3ccccc23)sc2c1CCCC2,98.6% (active)
8,COc1ccc(-c2ccc3c(N4CCOC[C@@H]4C)nc(N4CCOC[C@@H]4C)nc3n2)cc1CO,72.9% (active)
9,Cc1cnc(NC(=O)Nc2cc(Br)c(C)cc2OC[C@@H]2CNCCO2)cn1,107% (inactive)
10,COC(=O)c1ccc2c(C(=Nc3ccc(N(C)C(=O)CN4CCN(C)CC4)cc3)c3ccccc3)c(O)[nH]c2c1,94.4% (active)
11,Cc1ccc(F)c(NC(=O)Nc2ccc(-c3cccc4[nH]nc(N)c34)cc2)c1,108% (inactive)

# Same assay, conditions: patient-derived ovarian cancer cells, CellTiter-Glo viability, 144 h; at 0.0195 µM; OCI-P5x cells; without rucaparib; stronger effect = lower value
row,SMILES,viability
1,N#CCNC(=O)c1ccc(-c2ccnc(Nc3ccc(N4CCOCC4)cc3)n2)cc1,93.3% (active)
2,Nc1nc(Nc2ccc(S(N)(=O)=O)cc2)nn1C(=O)c1c(F)cccc1F,94.6% (active)
3,O=C(Nc1ccccc1-c1cn2c(CN3CCNCC3)csc2n1)c1cnc2ccccc2n1,114% (inactive)
4,COc1ccc(-c2ccc3c(N4CCOCC4)nc(N4C[C@@H](C)O[C@@H](C)C4)nc3n2)cc1CO,104% (inactive)
5,CC1(C)CNc2cc(NC(=O)c3cccnc3NCc3ccncc3)ccc21,105% (inactive)
6,COc1cc2nccc(Oc3ccc(NC(=O)Nc4cc(C)on4)c(Cl)c3)c2cc1OC,86.6% (active)
7,N#Cc1c(NC(=O)c2cccc3ccccc23)sc2c1CCCC2,103% (inactive)
8,COc1ccc(-c2ccc3c(N4CCOC[C@@H]4C)nc(N4CCOC[C@@H]4C)nc3n2)cc1CO,62.8% (active)
9,Cc1cnc(NC(=O)Nc2cc(Br)c(C)cc2OC[C@@H]2CNCCO2)cn1,104% (inactive)
10,COC(=O)c1ccc2c(C(=Nc3ccc(N(C)C(=O)CN4CCN(C)CC4)cc3)c3ccccc3)c(O)[nH]c2c1,97.5% (active)
11,Cc1ccc(F)c(NC(=O)Nc2ccc(-c3cccc4[nH]nc(N)c34)cc2)c1,97.3% (active)
